Structures are written as SMILES. Inconclusive results are not listed. A structure can be active in one record and inactive in another. Active and inactive are the calls of the source. How the source made its calls: active means hit-call score of the fitted dose curve at least 0.9, where 1 is the maximum; inconclusive means response in the unintended direction; inactive means score below 0.9.

The nature of the experiment: Tanguay_ZF_120hpf_SNOU_legacy: (Legacy) Oregon State University Tanguay Lab 120 Hour Post-fertilization zebrafish Assay for Snout Malformation (AID 2283637). The method, then:
Tanguay_ZF_120hpf_legacy is a whole embryo, multiplexed endpoint assay using zebrafish larvae exposed for 120 hours post fertilization on a 96-well plate.Tanguay_ZF_120hpf_SNOU_legacy is one of one assay component(s) measured or calculated from the Tanguay_ZF_120hpf_legacy assay. It is designed to make measurements of zebrafish development as detected with brightfield microscopy of developing zebrafish embryos.Data from the assay component Tanguay_ZF_120hpf_SNOU_legacy was analyzed into 1 assay endpoints. This assay endpoint, Tanguay_ZF_120hpf_SNOU_legacy, was analyzed in the positive analysis fitting direction relative to DMSO as the negative control and baseline of activity. Using a type of morphology reporter, gain-of-signal activity can be used to understand changes in developmentals as they relate to the whole embryo. To generalize the intended target to other relatable targets, this assay endpoint is annotated to the zebrafish development intended target family, where the subfamily is embryonic snout morphogenesis.
Zebrafish husbandry: Tropical 5D wild-type adult zebrafish were housed in at an approximate density of 1000 per 100 gallon tank at the Sinnhuber Aquatic Research Laboratory, Oregon State University, Corvallis, OR. Each tank was kept at standard laboratory conditions of 28C on a 14-h light/10-h dark photoperiod in fish water consisting of reverse osmosis water supplemented with a commercially available salt (Instant Ocean). Spawning funnels were placed into the tanks the night prior, and embryos were collected and staged. To increase bioavailability, the chorion was enzymatically removed using pronase (63.6mg/ml, >/= 3.5U/mg, Sigma-Aldrich: P5147) at 4 hours post fertilization (hpf) using a custom automated dechorionator.Chemical exposures: Six hpf dechorionated embryos were placed 1 embryo per well in a 96-well plate prefilled with 90 ul of EM using automated embryo placement systems (AEPS). Ten microliters of each row of dilution plate 2 was added to 2 exposure plates. The final DMSO concentration used was 0.64% (vol/vol). Thirty-two embryos were also exposed to 5uM trimethyltin chloride (positive control). Plates were sealed to prevent evaporation and foil covered to reduce light exposure and kept in a 28C incubator. Embryos were statically exposed until 120 hpf. At 24 hpf, embryos were assessed for photomotor response using a custom photomotor response analysis tool (PRAT) and for developmental toxicity endpoints (MO24: mortality at 24 hpf, DP: developmental progression, SM: spontaneous movement, and NC: notochord distortion). At 120 hpf, locomotor activity was measured using Viewpoint Zebralab and assessed for 18 endpoints. Zebrafish acquisition and analysis program (ZAAP), a custom program designed to inventory, acquire, and manage zebrafish data, was used to collect developmental endpoints as either present or absent (i.e., binary responses were recorded). If mortality occurred for an embryo (at either 24 or 120 hpf), the non-mortality endpoints were not measured.
For the molecule `CN(C)N=O`, the outcome was inactive. As to `CC(C)(C)c1cc(O)ccc1O`, the molecule was classed as inactive. In the case of `Oc1cccc2cccnc12`, the outcome was inactive.

As to `O=C(Nc1ccc2[nH]ccc2c1)c1cc2cc(F)ccc2n1Cc1cccc(F)c1`, the call was inactive. For `CCCCCCCCc1ccc(O)cc1`, the molecule was called inactive. In the case of `COc1cc(-c2ccc(N)c(OC)c2)ccc1N`, the molecule was called inactive and the AC50 was 12 µM (active).

With `ClC1(Cl)C2(Cl)C3(Cl)C4(Cl)C(Cl)(Cl)C5(Cl)C3(Cl)C1(Cl)C5(Cl)C24Cl` (stereo not drawn), the molecule was classed as inactive. `CCOP(=S)(OCC)Oc1nc(Cl)c(Cl)cc1Cl`: the outcome was inactive. For the molecule `O=C(O)C(F)(F)C(F)(F)C(F)(F)C(F)(F)C(F)(F)C(F)(F)C(F)(F)C(F)(F)C(F)(F)C(F)(F)F`, the result was inactive. The same measure, in the same setting: the same measure for `CC(=O)[O][Hg][c]1ccccc1`: “inactive”; for `CC(C)(OO)c1ccccc1`: “inactive”. For `CCOP(=S)(OCC)SCSP(=S)(OCC)OCC`, the outcome was inactive.

On to `O=C(O)C(Cl)(Cl)Cl`, for which the result was inactive. In the case of `CCC(=O)C(CC(C)N(C)C)(c1ccccc1)c1ccccc1` (stereo not drawn), the half-maximal activity concentration (AC50) is 29.1 µM (active). Same read-out and setting: the value for `O=C1C2(Cl)C3(Cl)C4(Cl)C(Cl)(Cl)C5(Cl)C3(Cl)C1(Cl)C5(Cl)C24Cl` (stereo not drawn) was 9.66 µM (active). For `O=[N+]([O-])c1ccc(O)c([N+](=O)[O-])c1`, the molecule was called inactive. On to `C=CC(=O)OCCCCCC(C)C`, for which the molecule was classed as inactive. Turning to `CC12CC1(C)C(=O)N(c1cc(Cl)cc(Cl)c1)C2=O` (stereo not drawn), the call was inactive. For `NC(=O)O`, the result was inactive. For `CCC(C)(C)c1ccc(O)c(C(C)(C)CC)c1`, the outcome was inactive.

On to `Cc1ccccc1N`, for which the outcome was inactive. Turning to `CC(C)(c1ccccc1)c1ccc(O)c(C(C)(C)c2ccccc2)c1`, the molecule was classed as inactive.

As to `O=c1[nH]c(=O)[nH]c(=O)[nH]1`, the call was inactive. On the same count and under the same terms, the same measure for `C=C(C)C(=O)[O][Sn]([CH2]CCC)([CH2]CCC)[CH2]CCC`: “inactive”; for `CCN1CCC2(CC1)COc1cc3c(cc12)N(C(=O)c1ccc(-c2ccc(-c4nnc(C)o4)cc2C)cc1)CC3`: “inactive”. Same read-out and setting: the same measure for `C[C@]12CCC(=O)C[C@@H]1CC[C@@H]1[C@@H]2CC[C@]2(C)[C@@H](O)CC[C@@H]12`: “inactive”; for `ClCC(Cl)CCl`: “inactive”.

A word on the AC50: it is the concentration at which the activity in the assay is half-maximal.

Values taken from PubChem BioAssay (EPA / NIEHS).
